Consider 12 molecules from PubChem BioAssay (Tox21).

Assay [1] is described as follows: qHTS assay to identify small molecule agonists of the peroxisome proliferator-activated receptor delta (PPARd) signaling pathway - cell viability counter screen (AID 743211). Further: on the % scale 0 is the no-effect control and ±100 the full control effect; nearly all actives have a fitted effect of over 55% in size. An outline of the steps: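 Tox21 library compounds, delivered in DMSO, were incubated 17 h with PPARd-bla HEK293H cells; cytotoxicity was taken from CellTiter-Glo luminescence read 30 min after reagent addition.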
On the technique in general: In qHTS, concentration-response curves come from the screen itself.

Assay [2] is described as follows: qHTS assay to identify small molecule agonists of the farnesoid-X-receptor (FXR) signaling pathway - cell viability counter screen (AID 743218). Further: on the % scale 0 is the no-effect control and ±100 the full control effect; nearly all actives have a fitted effect of over 45% in size. A digest of the protocol: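 HEK 293T FXR-bla cells; 5 h pre-incubation, 16 h compound exposure at 37 C; LiveBLAzer substrate 2 h RT, then CellTiter-Glo 30 min RT, luminescence.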
Assay [3] concerns the target Vitamin D3 receptor (Homo sapiens) (UniProt P11473). Put plainly: qHTS assay to identify small molecule agonists of the vitamin D receptor (VDR) signaling pathway (AID 743222; calls by dose curve; further: on the % scale 0 is the no-effect control and ±100 the full control effect). A digest of the protocol:
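VDR-bla cells, 2,000/well; 4 h preincubation 37C; cpd (DMSO) 16 h; LiveBLAzer B/G substrate 2 h RT; fluorescence intensity read.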

The target is the same in assay [4]. Nature of the assay: qHTS assay to identify small molecule antagonists of the vitamin D receptor (VDR) signaling pathway (AID 743223; active means well fitted inhibition curve with a large enough effect in the signal ratio in the repeat runs, not every such curve was filed as active; the % refers to the signal ratio; further: on the % scale 0 is the no-effect control and ±100 the full control effect). A digest of the protocol:
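Quantitative HTS in VDR-bla reporter cells stimulated with 1alpha,25-dihydroxyvitamin D3, 3 nM final. Compound exposure 16 h, 37C, 5% CO2. Read-out: beta-lactamase FRET substrate fluorescence, 2 h RT.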

A short description of assay [5]: qHTS assay to identify small molecule agonists of the vitamin D receptor (VDR) signaling pathway - cell viability counter screen (AID 743224). Further: series mostly up to about 63 µM; on the % scale 0 is the no-effect control and ±100 the full control effect; nearly all actives have a fitted effect of over 50% in size. An outline of the steps:
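Luminescence from CellTiter-Glo, read after 30 min at room temperature, reports viability of VDR-bla cells treated with compounds for 16 h at 37C in the wells used for the beta-lactamase FRET read.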

The nature of assay [6]: qHTS assay to identify small molecule antagonists of the vitamin D receptor (VDR) signaling pathway - cell viability counter screen (AID 743225). Further: on the % scale 0 is the no-effect control and ±100 the full control effect; nearly all actives have a fitted effect of over 50% in size. An outline of the steps: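 Same-well multiplex: following 16 h treatment of HEK 293T cells carrying a UAS-driven beta-lactamase reporter with compound and agonist (3 nM final), and a 2 h FRET substrate step, CellTiter-Glo was added and luminescence read after 30 min.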

Assay [7] can be described thus: qHTS assay to identify small molecule agonists of the NFkB signaling pathway - cell viability counter screen (AID 1159515; calls by dose curve; further: series mostly up to about 61 µM; on the % scale 0 is the no-effect control and ±100 the full control effect; nearly all actives have a fitted effect of over 55% in size). An outline of the steps: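 Luminescence from CellTiter-Glo (30 min, room temperature) gives viability, measured in the same wells as the beta-lactamase reporter read. Cells were NFkB-bla ME-180, 2,000 per well, treated 5 hr with compounds.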

Assay [8] in a line: qHTS assay to identify small molecule agonists of the endoplasmic reticulum stress response signaling pathway (AID 1159516; active means well fitted activation curve with a large enough effect in the signal ratio in the repeat runs, not every such curve was filed as active; the % refers to the signal ratio; further: on the % scale 0 is the no-effect control and ±100 the full control effect). An outline of the steps:
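Read-out is beta-lactamase cleavage of a FRET substrate (405 nm excitation; 460 and 530 nm emissions) in ESRE-bla HeLa cells after a 5 hr compound exposure at 37 C. Substrate incubation ran 2 hr at room temperature.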

Assay [9] in a line: qHTS assay to identify small molecule agonists of the endoplasmic reticulum stress response signaling pathway - cell viability counter screen (AID 1159517; calls by dose curve;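 further: HeLa cells carrying an ER stress response element beta-lactamase reporter; series mostly up to about 61 µM; on the % scale 0 is the no-effect control and ±100 the full control effect; nearly all actives have a fitted effect of over 50% in size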). A digest of the protocol: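 CellTiter-Glo was added to wells already read for beta-lactamase FRET, and luminescence was recorded 30 min later. Cells: ESRE-bla HeLa, 1,500 per well, compound exposure 5 hr at 37 C.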
Assay [10] in a line: qHTS assay to identify small molecule antagonists of the retinoid-related orphan receptor gamma (ROR-gamma) signaling pathway - cell viability counter screen (AID 1159520). Further: on the % scale 0 is the no-effect control and ±100 the full control effect; nearly all actives have a fitted effect of over 50% in size. An outline of the steps: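 Tet-on ROR gamma CHO cells (1,000/well) were plated 4 hr, given compounds in DMSO for 2 hr at 37 C, then induced with 1 uM final doxycycline for 16 hr. Viability was read as ATP by CellTiter-Glo luminescence after 30 min.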

Assay [11] addresses Nuclear receptor ROR-gamma (Homo sapiens) (UniProt P51449). Nature of the assay: qHTS assay to identify small molecule antagonists of the retinoid-related orphan receptor gamma (ROR-gamma) signaling pathway (AID 1159521; further: nearly all actives have a fitted effect of over 50% in size; further: potency means the concentration at half of the fitted maximal effect). An outline of the steps: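 Inducible-expression reporter assay: doxycycline (1 uM final) switched on RORγ in CHO cells bearing a ROR response element-luciferase construct, with test compounds present from 2 h beforehand. Decreased luminescence after 16 h defined antagonist activity.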

Assay [12] is described as follows: qHTS assay to identify small molecule agonists of the AP-1 signaling pathway - cell viability counter screen (AID 1159525; calls by dose curve; further: nearly all actives have a fitted effect of over 55% in size). A digest of the protocol:
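ME-180 AP-1-bla, 2500 cells/well, Opti-MEM + 0.5% dialyzed FBS; overnight 37 °C; cpd 15-pt titration, 5 h 37 °C; CellTiter-Glo 30 min RT; luminescence read; normalised to TOAB and DMSO controls.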

Assay [13] has as its target Retinoic acid receptor RXR-alpha (Homo sapiens) (UniProt P19793). Nature of the assay: qHTS assay to identify small molecule agonists of the RXR signaling pathway (AID 1159527; calls by dose curve; further: on the % scale 0 is the no-effect control and ±100 the full control effect; nearly all actives have a fitted effect of over 35% in size). A digest of the protocol:
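Compounds in DMSO were added to RXR-alpha-UAS-bla HEK 293T cells kept in 2% charcoal-stripped serum, and incubated 16 hr at 37 C with 5% CO2. Reporter signal came from a 2 hr B/G FRET substrate step.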

A short description of assay [14]: qHTS assay to identify small molecule antagonists of the peroxisome proliferator-activated receptor delta (PPARd) signaling pathway - cell viability counter screen (AID 743213). An outline of the steps:
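PPARd-bla HEK293H cells (3000/well) got compound plus 300 nM L165041 agonist for 17 h at 37 C. Viability in the same wells came from CellTiter-Glo luminescence after 30 min at room temperature.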

A short description of assay [15]: qHTS assay to identify small molecule antagonists of the farnesoid-X-receptor (FXR) signaling pathway - cell viability counter screen (AID 743221; active means well fitted cell-killing curve with a large enough effect in the repeat runs, not every such curve was filed as active). A digest of the protocol:
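Cytotoxicity is taken from ATP luminescence (CellTiter-Glo, 30 min, room temperature) in FXR-bla HEK 293T cells previously incubated 16 h at 37 C with compound and chenodeoxycholic acid at 50 uM final.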

Assay [16] is described as follows: qHTS assay to identify small molecule agonists of the AP-1 signaling pathway (AID 1159526; calls by dose curve; further: on the % scale 0 is the no-effect control and ±100 the full control effect).
Assay [17] has as its target Bile acid receptor (Homo sapiens) (UniProt Q96RI1). Nature of the assay: qHTS assay to identify small molecule antagonists of the farnesoid-X-receptor (FXR) signaling pathway (AID 743217; active means well fitted inhibition curve with a large enough effect in the signal ratio in the repeat runs, not every such curve was filed as active; the % refers to the signal ratio; further: on the % scale 0 is the no-effect control and ±100 the full control effect). An outline of the steps:
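HEK 293T FXR-UAS-bla, 5000 cells/well; compound + CDCA 50 uM final; 16 h, 37 °C; B/G FRET substrate 2 h RT; fluorescence.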

Assay [18] has the same target. Put plainly: qHTS assay to identify small molecule agonists of the farnesoid-X-receptor (FXR) signaling pathway (AID 743220; active means well fitted activation curve with a large enough effect in the signal ratio in the repeat runs, not every such curve was filed as active; the % refers to the signal ratio; further: on the % scale 0 is the no-effect control and ±100 the full control effect). A digest of the protocol: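 Beta-lactamase reporter under UAS control in GeneBLAzer FXR HEK 293T cells (5000/well) measured with LiveBLAzer FRET substrate after 2 h at room temperature. Compound exposure lasted 16 h at 37C.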
Assay [19] addresses Peroxisome proliferator-activated receptor delta (Homo sapiens) (UniProt Q03181). Put plainly: qHTS assay to identify small molecule agonists of the peroxisome proliferator-activated receptor delta (PPARd) signaling pathway (AID 743212; calls by dose curve; further: on the % scale 0 is the no-effect control and ±100 the full control effect). A digest of the protocol: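 A PPARd-bla HEK293H line with beta-lactamase under an Upstream Activator Sequence is treated with compounds at 37 C. Substrate loading for 2 h at room temperature precedes the fluorescence measurement.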

The target is the same in assay [20]. Nature of the assay: qHTS assay to identify small molecule antagonists of the peroxisome proliferator-activated receptor delta (PPARd) signaling pathway (AID 743215; active means well fitted inhibition curve with a large enough effect in the signal ratio in the repeat runs, not every such curve was filed as active; the % refers to the signal ratio). An outline of the steps:
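Read-out is beta-lactamase FRET fluorescence, measured 2 h after substrate addition at room temperature. Beforehand, UAS-bla HEK293H cells carrying the PPARd reporter were exposed to compounds with L165041 at 300 nM final for 17 h at 37 C.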

The structures appear in SMILES notation. Records with an inconclusive call do not appear. Unmarked numbers belong to inactive results. Active and inactive are the calls of the source. Unless noted, the call rests on the fitted dose curve; in most records, active means well fitted curve in the direction sought with a large enough effect in the repeat runs; inconclusive means weak or mixed curves; inactive means no such curve, though single readings can be large; an effect the other way counts as inactive or inconclusive.

Sequence of Bile acid receptor (Homo sapiens) (Q96RI1 whole entry, looked up): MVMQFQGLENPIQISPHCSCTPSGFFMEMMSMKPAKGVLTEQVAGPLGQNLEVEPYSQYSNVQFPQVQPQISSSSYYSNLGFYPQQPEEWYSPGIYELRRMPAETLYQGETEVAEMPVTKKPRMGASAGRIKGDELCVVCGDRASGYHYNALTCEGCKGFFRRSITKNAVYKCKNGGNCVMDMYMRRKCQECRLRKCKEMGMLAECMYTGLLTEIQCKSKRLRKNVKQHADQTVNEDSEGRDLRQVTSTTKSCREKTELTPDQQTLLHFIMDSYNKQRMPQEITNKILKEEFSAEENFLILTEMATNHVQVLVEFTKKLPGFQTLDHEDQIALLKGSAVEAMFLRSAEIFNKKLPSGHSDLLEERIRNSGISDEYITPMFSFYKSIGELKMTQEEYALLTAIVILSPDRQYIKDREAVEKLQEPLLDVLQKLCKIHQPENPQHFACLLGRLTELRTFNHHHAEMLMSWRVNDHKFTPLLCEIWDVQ
Sequence of Retinoic acid receptor RXR-alpha (Homo sapiens) (P19793 whole entry, looked up): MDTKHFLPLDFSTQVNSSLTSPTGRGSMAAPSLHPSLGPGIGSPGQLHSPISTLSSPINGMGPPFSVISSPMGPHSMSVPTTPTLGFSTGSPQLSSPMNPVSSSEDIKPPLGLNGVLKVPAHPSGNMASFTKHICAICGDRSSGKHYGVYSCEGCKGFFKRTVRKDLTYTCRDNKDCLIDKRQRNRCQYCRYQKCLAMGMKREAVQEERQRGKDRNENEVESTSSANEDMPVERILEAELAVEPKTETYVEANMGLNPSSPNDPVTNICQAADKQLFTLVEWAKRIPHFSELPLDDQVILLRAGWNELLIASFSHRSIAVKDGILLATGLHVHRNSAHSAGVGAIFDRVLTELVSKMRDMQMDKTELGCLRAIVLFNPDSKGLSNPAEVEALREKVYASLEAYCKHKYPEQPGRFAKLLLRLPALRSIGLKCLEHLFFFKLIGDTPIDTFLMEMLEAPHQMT
Sequence of Vitamin D3 receptor (Homo sapiens) (P11473 whole entry, looked up): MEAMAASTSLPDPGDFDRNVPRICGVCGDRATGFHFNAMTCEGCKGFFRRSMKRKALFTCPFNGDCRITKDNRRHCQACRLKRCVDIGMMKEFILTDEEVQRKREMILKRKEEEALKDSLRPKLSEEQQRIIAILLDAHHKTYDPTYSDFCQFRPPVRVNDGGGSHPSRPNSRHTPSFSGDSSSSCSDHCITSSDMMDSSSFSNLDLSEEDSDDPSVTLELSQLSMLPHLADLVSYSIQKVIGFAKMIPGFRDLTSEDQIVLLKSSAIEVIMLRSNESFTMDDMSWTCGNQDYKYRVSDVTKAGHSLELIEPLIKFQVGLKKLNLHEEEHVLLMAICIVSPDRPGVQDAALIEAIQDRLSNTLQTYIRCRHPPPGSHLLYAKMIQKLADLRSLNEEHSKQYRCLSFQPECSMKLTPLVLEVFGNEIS
Sequence of Peroxisome proliferator-activated receptor delta (Homo sapiens) (Q03181 whole entry, looked up): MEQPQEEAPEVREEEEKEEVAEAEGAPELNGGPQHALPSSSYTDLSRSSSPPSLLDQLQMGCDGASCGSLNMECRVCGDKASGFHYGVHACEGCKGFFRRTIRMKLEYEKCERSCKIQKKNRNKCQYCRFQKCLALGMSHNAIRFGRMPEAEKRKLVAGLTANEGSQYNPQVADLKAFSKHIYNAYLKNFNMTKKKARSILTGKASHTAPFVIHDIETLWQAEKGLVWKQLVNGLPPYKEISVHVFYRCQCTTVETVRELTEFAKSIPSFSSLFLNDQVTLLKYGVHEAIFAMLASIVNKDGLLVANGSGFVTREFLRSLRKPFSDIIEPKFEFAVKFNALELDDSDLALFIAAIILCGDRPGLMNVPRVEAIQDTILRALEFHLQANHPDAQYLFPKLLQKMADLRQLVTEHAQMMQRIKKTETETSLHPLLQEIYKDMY

For `CCN(CCO)CCCC(C)Nc1ccnc2cc(Cl)ccc12` (stereo unspecified), the activity change, negative = cytotoxicity is 9.74% [at 5.95 µM] in assay [1], 1.38% [at 5.95 µM] in assay [5] and 5.2% [at 6.95 µM] in [9]. The figures for the viability change, negative = cytotoxic in assay [2], in [6] and in assay [12] were -0.758% [at 5.95 µM], -0.399% [at 6.95 µM] and 2.23% [at 6.97 µM], respectively. In addition, the activation in assay [3] is 9.25% [at 6.01 µM]; in [8], -0.628% [at 6.95 µM]; in assay [13], 7.66% [at 6.98 µM]. Also, the activity change, negative = inhibition is -3.93% [at 6.95 µM] in assay [4] and 13.3% [at 8.39 µM] in assay [11]. In addition, in assay [7], the activity, negative = cytotoxic is 7.84% [at 6.95 µM]. Also, the activity, negative = cytotoxicity in assay [10] is 0.752% [at 8.39 µM].

For `NC(N)=N/N=C/c1c(Cl)cccc1Cl`, the Potency entry in assay [1], in [14], in assay [2], in assay [15], in [4] and in assay [5] was “inactive” throughout. For the same molecule, the Potency result in assay [6], in assay [7], in assay [8], in assay [10], in assay [11] and in assay [12] was “inactive” throughout. The result in assay [9] was inactive.

`CN(C)C/C=C(/c1ccc(Br)cc1)c1cccnc1`: the Potency entry in assay [14], in [2], in assay [4], in assay [5], in assay [6] and in [7] was “inactive” each time. Further, the Potency entry in assay [8], in assay [10], in assay [11], in assay [16] and in [13] was “inactive” throughout. For the same molecule, the molecule was classed as inactive in assay [3] and in assay [9].

In the case of `O=S1(=O)c2cccc3cccc(c23)N1CCCN1CCN(c2ccc(F)cc2)CC1`, the Potency result in assay [14], in assay [2], in assay [15], in assay [4], in [5] and in assay [6] was “inactive” throughout. The Potency entry in assay [7], in assay [8], in assay [10], in [11] and in assay [12] was “inactive” throughout. Also, the outcome in [17], in assay [18], in assay [3] and in assay [9] was inactive.

`CC[C@]12CCCN3CCc4c(n(c5ccccc45)C(=O)C1)[C@@H]32`: the Potency result in assay [1], in assay [14], in assay [2], in [15], in assay [5] and in assay [6] was “inactive” throughout. In addition, the Potency entry in assay [7], in [8], in assay [10], in assay [11], in assay [12] and in assay [13] was “inactive” each time. Besides, the outcome in assay [19] and in assay [9] was inactive.

As for `CC(C)(C)c1ccc(OCC2CO2)cc1` (stereo unspecified), the Potency entry in [1], in [14], in [2], in assay [15], in assay [4] and in assay [5] was “inactive” throughout. Besides, the Potency result in assay [7], in assay [8], in assay [10], in [11], in [12] and in assay [13] was “inactive” in each case. Further, the molecule was classed as inactive in [19], in [3] and in assay [9].

As to `Oc1ccc(Cc2ccccc2)cc1`, the call in assay [19], in assay [3] and in assay [9] was inactive. The Potency result in assay [14], in assay [2], in [15], in assay [5], in [7] and in assay [8] was “inactive” in each case. Moreover, the Potency result in assay [10], in assay [11], in assay [12] and in assay [13] was “inactive” in each case.

`CC(C)NCC(O)c1cc(O)cc(O)c1` (stereo unspecified): the Potency result in assay [1], in assay [14], in assay [2], in [4], in [6] and in assay [7] was “inactive” each time. For the same molecule, the Potency entry in assay [8], in assay [10], in [11], in assay [12] and in assay [13] was “inactive” throughout. Besides, the outcome in assay [3] and in [9] was inactive.

Take `CC1(C)CCC(C)(C)c2cc(NC(=O)c3ccc(C(=O)O)cc3)ccc21`: the Potency entry in assay [1], in assay [14], in assay [2], in assay [15], in assay [4] and in assay [5] was “inactive” each time. Also, the Potency result in assay [6], in [7], in [8], in assay [10] and in assay [12] was “inactive” each time. Moreover, the call in [19], in assay [17], in assay [3] and in [9] was inactive. In addition, the Potency in [11] is 26.6 µM (active).

On to `CC(=O)c1ccc2c(c1)[C@H](NC(=O)c1ccc(F)cc1)[C@@H](O)C(C)(C)O2`, for which the Potency result in assay [1], in assay [14], in assay [2], in assay [15], in [5] and in [6] was “inactive” throughout. Also, the Potency entry in assay [7], in assay [8], in assay [11], in assay [12] and in assay [16] was “inactive” in each case. Besides, the molecule was called inactive in assay [19], in assay [3] and in assay [9].

For `N[C@H]1C(O)O[C@H](CO)[C@H](O)[C@@H]1O` (stereo partly specified), the Potency result in [1], in assay [14], in [2], in assay [15], in assay [4] and in assay [6] was “inactive” each time. Also, the Potency result in assay [7], in assay [8], in [11], in assay [12] and in assay [16] was “inactive” throughout. Besides, the outcome in assay [19], in [20], in assay [3] and in assay [9] was inactive.

Turning to `CC(CN)CCCN` (stereo unspecified), the Potency entry in assay [1], in [14], in assay [2], in [15], in assay [5] and in [6] was “inactive” throughout. For the same molecule, the Potency result in assay [7], in assay [8], in assay [10], in assay [11] and in assay [16] was “inactive” throughout. Moreover, the molecule was classed as inactive in [9].
